Data taken from PubChem BioAssay (EPA / NIEHS).
Where “and” joins values, the source holds several entries; their conditions need not be identical. Equal values may be shown once. More than one record can exist for a structure, and the calls need not agree. Calls of active or inactive are those of the source. Rule for the calls: active = hit-call score of the fitted dose curve at least 0.9, where 1 is the maximum; inactive = score below 0.9.

Tests used:
[1] = target: Nuclear respiratory factor 1 (Homo sapiens) (UniProt Q16656); experiment: ATG_NRF1_CIS: Attagene CIS-FACTORIAL HepG2 Assay for human Nuclear Respiratory Factor 1 (NRF1) Orphan Gene (AID 2282987); conditions: HepG2 NRF1 cis-element reporter, Attagene multiplex; actives raise or lower the signal
Sequence of Nuclear respiratory factor 1 (Homo sapiens) (Q16656 whole entry, looked up): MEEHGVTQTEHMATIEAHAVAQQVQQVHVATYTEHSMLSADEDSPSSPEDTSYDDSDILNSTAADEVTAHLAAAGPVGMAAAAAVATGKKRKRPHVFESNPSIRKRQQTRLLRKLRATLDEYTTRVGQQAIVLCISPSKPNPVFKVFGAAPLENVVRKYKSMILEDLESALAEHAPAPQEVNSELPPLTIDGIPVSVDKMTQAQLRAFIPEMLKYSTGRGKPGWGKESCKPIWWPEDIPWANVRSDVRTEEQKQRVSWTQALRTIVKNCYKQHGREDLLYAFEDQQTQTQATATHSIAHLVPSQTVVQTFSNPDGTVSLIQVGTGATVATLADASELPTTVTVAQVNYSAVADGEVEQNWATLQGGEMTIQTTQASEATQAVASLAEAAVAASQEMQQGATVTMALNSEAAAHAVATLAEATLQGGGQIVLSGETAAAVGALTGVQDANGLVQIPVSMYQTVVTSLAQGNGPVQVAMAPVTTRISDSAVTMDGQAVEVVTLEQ
In short: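 Multiplexed cis-reporter assay, HepG2 cells, 24 h treatment. Total RNA → oligo(dT) RT → PCR with reporter-specific primers → 6-FAM primer extension → HpaI cut → CE. Bidirectional fit vs DMSO.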

[2] = ATG_NFI_CIS: Attagene CIS-FACTORIAL HepG2 Assay for human Nuclear Factor I (NFI) (AID 2282989); conditions: HepG2 cis-regulatory reporter, NFI response element transcription; actives raise or lower the signal
In short: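 Read-out: reporter mRNA via RT-PCR plus capillary electrophoresis with fluorescence detection. Transiently transfected HepG2 (endogenous TF activity on cis promoters), 24 h compound exposure; gain or loss of signal fitted against DMSO.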

[3] = target: Myc proto-oncogene protein (Homo sapiens) (UniProt P01106); experiment: ATG_Myc_CIS: Attagene CIS-FACTORIAL HepG2 Assay for human Myelocytomatosis (Myc) Proto-Oncogene Transcription Factor (AID 2282990); conditions: HepG2, Attagene cis-reporter transcription factor activity; actives raise or lower the signal
Sequence of Myc proto-oncogene protein (Homo sapiens) (P01106 whole entry, looked up): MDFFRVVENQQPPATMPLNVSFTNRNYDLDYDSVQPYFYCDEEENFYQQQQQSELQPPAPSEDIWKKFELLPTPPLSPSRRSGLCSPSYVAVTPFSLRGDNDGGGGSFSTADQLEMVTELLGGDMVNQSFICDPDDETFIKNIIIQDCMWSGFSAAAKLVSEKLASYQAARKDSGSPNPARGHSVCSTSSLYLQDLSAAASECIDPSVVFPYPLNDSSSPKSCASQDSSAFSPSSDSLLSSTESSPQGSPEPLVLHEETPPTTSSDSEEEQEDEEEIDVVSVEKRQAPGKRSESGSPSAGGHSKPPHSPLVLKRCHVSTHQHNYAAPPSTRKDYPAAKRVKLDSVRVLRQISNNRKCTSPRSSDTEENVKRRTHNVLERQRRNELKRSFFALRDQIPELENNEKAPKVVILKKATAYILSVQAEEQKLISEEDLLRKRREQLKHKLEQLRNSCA
In short: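 HepG2 cells transiently transfected with multiple cis-promoter-driven reporter transcription units, so endogenous TF activity is read. After 24 h compound exposure, reporter mRNA was quantified by RT-PCR, 6-FAM labelling, HpaI digestion and capillary electrophoresis; bidirectional fit versus DMSO.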

[4] = ATG_NF_kB_CIS: Attagene CIS-FACTORIAL HepG2 Assay for human Nuclear Factor Kappa B (NF-kB) (AID 2282991); conditions: HepG2 Attagene cis-factorial NF-kB reporter mRNA; actives raise or lower the signal
In short: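 Transient MRTU transfection of human HepG2 liver cells → 24 h chemical exposure → total RNA, oligo(dT) RT → PCR, 6-FAM primer extension, HpaI digest 2 h 37 C → CE fragment analysis. Bidirectional fitting, DMSO negative control.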

[5] = ATG_NRF2_ARE_CIS: Attagene CIS-FACTORIAL HepG2 Assay for human Nuclear Factor Erythroid 2 Related Factor 2 (NFR2) response to Antioxidant Response Elements (ARE) (AID 2282992); conditions: HepG2 Attagene ARE/NRF2 reporter, transcription factor activity; actives raise or lower the signal;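 for AC50: reporter mRNA level measured by RT-PCR and capillary electrophoresis fluorescence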
In short: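 Multiplexed reporter mRNA profiling in HepG2 after a 24 h chemical exposure. Curves fitted in both directions relative to DMSO negative control.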

[6] = ATG_Oct_MLP_CIS: Attagene CIS-FACTORIAL HepG2 Assay for human Octamer-Binding Transcription Factor (Oct) (AID 2282993); conditions: HepG2 Attagene cis-factorial Oct reporter, mRNA; actives raise or lower the signal
In short: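 Read-out: reporter mRNA via RT-PCR plus capillary electrophoresis of 6-FAM-labelled fragments. Transiently transfected HepG2, 24 h exposure, endogenous TF activity on cis elements. Gain or loss of signal fitted relative to DMSO.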

[7] = target: Cellular tumor antigen p53 (Homo sapiens) (UniProt P04637); experiment: ATG_p53_CIS: Attagene CIS-FACTORIAL HepG2 Assay for human p53 Transcription Factor (AID 2282994); conditions: HepG2 p53 cis-element reporter, Attagene mRNA; actives raise or lower the signal
Sequence of Cellular tumor antigen p53 (Homo sapiens) (P04637 whole entry, looked up): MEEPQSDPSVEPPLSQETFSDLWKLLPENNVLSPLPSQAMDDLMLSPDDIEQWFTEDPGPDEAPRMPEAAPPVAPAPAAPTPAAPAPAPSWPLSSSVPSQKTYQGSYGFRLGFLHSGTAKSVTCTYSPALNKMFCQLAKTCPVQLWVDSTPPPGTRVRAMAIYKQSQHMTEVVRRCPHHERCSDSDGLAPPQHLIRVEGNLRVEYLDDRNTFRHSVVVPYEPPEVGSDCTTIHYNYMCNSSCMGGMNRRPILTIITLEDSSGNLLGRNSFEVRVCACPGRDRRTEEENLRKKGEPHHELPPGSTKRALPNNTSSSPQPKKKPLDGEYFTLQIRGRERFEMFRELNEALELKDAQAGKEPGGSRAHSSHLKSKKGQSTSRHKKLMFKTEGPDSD
In short: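 Multiplexed reporter mRNA assay in human HepG2 liver cells; cis-regulated units report endogenous factor activity. Values come from bidirectional curve fitting against DMSO negative control after 24 h treatment.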

[8] = BSK_3C_TissueFactor: BioMAP Diversity Plus: 3C Assay for Tissue Factor Biomarker Activity (AID 2282997); conditions: BioMAP 3C HUVEC, tissue factor biomarker readout; actives raise or lower the signal
In short: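 HUVEC were treated 24 h, then surface tissue factor measured by ELISA and fitted bidirectionally against DMSO. Parallel SRB total-protein staining assessed overt cytotoxicity at the same time point.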

[9] = BSK_3C_uPAR: BioMAP Diversity Plus: 3C Assay for Urokinase-type plasminogen activator receptor (uPAR) Biomarker Activity (AID 2282998); conditions: BioMAP 3C HUVEC, uPAR biomarker ELISA; actives raise or lower the signal
In short: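 HUVEC primary cells; 24 h post-dose; uPAR by ELISA; gain or loss of signal fitted bidirectionally vs DMSO baseline.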

[10] = BSK_3C_VCAM1: BioMAP Diversity Plus: 3C Assay for Vascular cell adhesion molecule 1 (VCAM1) Biomarker Activity (AID 2282999); conditions: BioMAP 3C HUVEC, VCAM1 ELISA, cytokine-stimulated; actives raise or lower the signal
In short: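 Human umbilical vein endothelial cells were dosed with compound for 24 h, after which cell-surface VCAM-1 was quantified by ELISA. Bidirectional curve fitting used DMSO as negative control and activity baseline.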

Measured: AC50

Cc1cc(N)n(-c2ccccc2)n1
inactive: [1] | [2] | [3] | [4] | [5] | [6] | [7]

O=c1cc[nH]cc1
inactive: [1] | [2] | [3] | [4] | [5] | [6]

CCC(C)(C)C1CCC(OC)CC1 (configuration not stated)
inactive: [1] | [2] | [3] | [4] | [5] | [6]

CC(C)N(c1ccccc1)C(C)C
inactive: [1] | [2] | [3] | [4] | [5] | [6]

CC1=CC(O)CC(C)(C)C1 (configuration not stated)
inactive: [1] | [2] | [3] | [4] | [5]

Cc1cc(O)c(C)c(C)c1O
inactive: [1] | [2] | [3] | [6] | [7]
active: [4] 50.7 µM | [5] 18.8 µM

CCCO
inactive: [1] | [2] | [3] | [4] | [5] | [6] | [7]

C=C/C(C)=C/C/C=C(\C)CCC=C(C)C
active: [4] 100 µM | [5] 67.1 µM
inactive: [1] | [2] | [3]

CCCCCCCCCCCCOC(C)=O
inactive: [1] | [2] | [3] | [4] | [5]

N#CCCCC(C#N)CCC#N (configuration not stated)
inactive: [1] | [2] | [3] | [4] | [5] | [6]

CCCCCCCCSCc1cc(C)c(O)c(CSCCCCCCCC)c1
inactive: [1] | [2] | [3] | [4] | [5] | [6]

CC1=CC[C@@H](C(C)(C)O)CC1
active: [5] 40.6 µM
inactive: [1] | [2] | [3] | [4] | [6]

CCCCOCC(C)OCC(C)O (configuration not stated)
inactive: [1] | [2] | [3] | [4] | [5] | [6]

COc1cc(OC)c2ccc(=O)oc2c1
inactive: [1] | [2] | [3] | [4] | [5] | [6]

O=C(O)CS
inactive: [1] | [2] | [3] | [4] | [5]

NC(=O)c1cnccn1
inactive: [1] | [2] | [3] | [4] | [5] | [6] | [7]

CCC(=O)OC/C=C(\C)CCC=C(C)C
inactive: [1] | [2] | [3] | [4] | [5]

CC1(C)CC(N)CC(C)(CN)C1 (configuration not stated)
inactive: [1] | [2] | [3] | [4] | [5] | [6] | [7]

O=C(O)c1ccc(C(=O)O)c(C(=O)O)c1
inactive: [1] | [2] | [3] | [4] | [5] | [6]

C[C@]12CC[C@@H]3c4ccc(O)cc4CC[C@H]3[C@@H]1CC[C@@H]2O
inactive: [1] | [2] | [3] | [5] | [6] | [10]
active: [2] 146 µM | [8] 20 µM | [9] 11.9 µM

Cc1ccccc1S
inactive: [1] | [4]
active: [2] 74 µM | [3] 45 µM | [5] 24.5 µM | [6] 98.5 µM

CC(CO)c1ccccc1 (configuration not stated)
inactive: [1] | [2] | [3] | [4] | [5] | [6]

O=C(c1ccc(OCCN2CCCCC2)cc1)c1c(-c2ccc(O)cc2)sc2cc(O)ccc12
inactive: [1] | [2] | [3] | [4] | [5] | [6]
active: [1] 19.6 µM and 17.7 µM | [2] 8.99 µM and 16.7 µM | [5] 6.44 µM [middle of 4 runs] | [6] 8.87 µM [middle of 4 runs] | [8] 34.6 µM | [9] 22.3 µM | [10] 35.4 µM

CN(C)C(=O)Nc1ccccc1
inactive: [1] | [2] | [3] | [4] | [5] | [6]

O=[N+]([O-])c1cc(N(CCO)CCO)ccc1NCCO
inactive: [1] | [2] | [3] | [4] | [5] | [6]

CC1(C)CC(=O)CC(C)(C)N1
inactive: [1] | [2] | [3] | [4] | [5] | [6]

CCC(CC)CO
inactive: [1] | [2] | [3] | [4] | [5] | [6]

CC(CCO)CC(C)(C)C (configuration not stated)
inactive: [1] | [2] | [3] | [4] | [5]

Brc1cc(Br)cc(Br)c1
inactive: [1] | [2] | [3] | [4] | [5] | [6] | [7]

CN(C)c1ccc(C=O)cc1
inactive: [1] | [2] | [3] | [4] | [5]

NC(N)=NC(N)=NCCc1ccccc1
active: [5] 6.3 µM
inactive: [1] | [2] | [3] | [4] | [6] | [7]

CC1=C(C=O)C(C)(C)CCC1
inactive: [1] | [2] | [3] | [4] | [5] | [6]
